Target: AMP-activated protein kinase, AMPK (Homo sapiens) (UniProt P54646+O43741+P54619+Q9UGJ0+Q9Y478+Q13131+Q9UGI9)
Assay: AMP-dependent Kinase enzyme assay. An in vitro enzyme assay that detects ADP turnover that is directly proportional to AMPK activity. This uses naive AMPK that is activated during the assay with MK-8722
Assay type: functional
Parameters: scale not given: direction of the effect not stated beside the values
Conditions: 30 µM

| Compound | Percent Effect |
| --- | --- |
| CN1CCC(c2n[nH]c(=O)n2-c2cccc(Cl)c2)CC1 | 65.1% |
| O=C(NC1CCCCC1)N1C[C@H]2CN(c3cnccn3)C[C@@]2(C(=O)O)C1 | 2.64% |
| COc1ccc(N2CCC(NS(=O)(=O)N(C)C(C)C)CC2)cc1 | 13.8% |
| CC(C)C(=O)Nc1cccc(CNC(=O)CSCc2ccccn2)c1 | 1.74% |
| Fc1ccccc1CN1CCC[C@@H](Cn2nnc(-c3cccs3)n2)C1 | 5.25% |
| CN(CCc1ccncc1)c1cnn(C)c(=O)c1Br | -1.01% |
| N#Cc1ccc(CN(CC(N)=O)Cc2cccc(F)c2)cc1 | -6% |
| O=C(NCc1ccccn1)c1cc2n(n1)CCNC2 | 11.8% |
| Cc1cc(CNCC2CNc3ccnn3C2)no1 (stereo not given) | -2.57% |
| Cn1cnc(S(=O)(=O)N2CCCC2c2ccnc3nccn23)c1 (stereo not given) | 0.76% |
| NC(=O)C1CCN(c2ccc(C(=O)N3CCc4ccccc43)cn2)C1 (stereo not given) | 6.03% |
| CN(C)c1ccc(C(=O)N2CCC(c3cc4ncccc4[nH]3)CC2)cc1 | 21.8% |
| OCCOCCNCC1(c2ccc(F)cc2)CCOC1 (stereo not given) | -5.55% |
| CO[C@H]1CN(Cc2c(C)ccc3ncccc23)CC[C@H]1N | 1.31% |
| CCCN1CCC(N2CCC(Cn3cc(CC(C)O)nn3)CC2)CC1 (stereo not given) | -7.12% |
| CC(C)CCc1noc(C[S+]([O-])CC(=O)NCc2ccccc2)n1 (stereo not given) | -1.86% |
| CCc1oc(C(=O)N[C@@H]2c3ccccc3C[C@@H]2O)cc1C | -3% |
| O=C(O)c1ccn(-c2ccccc2NC(=O)c2ccccc2Cl)n1 | 5.51% |
| O=C1NCCCCC1NC(=O)N1CCCc2ccccc21 (stereo not given) | -0.938% |
| CN(CC(=O)NCCc1ccccn1)C(=O)c1cccs1 | 4.43% |
